In PubChem BioAssay AID1159580 (chemical genetic matrix, 2015):
The whole screen tested about 5,500 compounds, of which about 2,000 (36%) were called active. Not shown: some 18% with an inconclusive outcome. No stated cut-off is given here; in the data, active means normalized growth mostly below about 0.91 (no sharp cut-off); inconclusive means no clear call, values can overlap the other calls; inactive means mostly above about 0.92. The list shows a part of the results.

Test: chemical genetic growth profiling, strain panel (AID 1159580);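 further: tested at 20 µM; growth read once vehicle control cultures reached saturation at 30 °C; 1 = growth at the plate median or of vehicle wells; lower values mean less growth of the strain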
Settings: growth OD

Measured: normalized growth

C=C[C@](C)(O)CCC=C(C)C
inactive: S. cerevisiae deletion strains, locus YBR021W, strain FUR4, hits give low values 1.01 | S. cerevisiae deletion strains, locus YBR229C, strain ROT2, hits give low values 1 | S. cerevisiae deletion strains, locus YCL029C, strain bik1, hits give low values 1.02 | S. cerevisiae deletion strains, locus YDL035C, strain GPR1, hits give low values 1.04 | S. cerevisiae deletion strains, locus YDL074C, strain BRE1, hits give low values 1.06 | S. cerevisiae deletion strains, locus YDL101C, strain DUN1, hits give low values 1.01 | S. cerevisiae deletion strains, locus YDL134C, strain PPH21, hits give low values 1 | S. cerevisiae deletion strains, locus YDL185W, strain tfp1, hits give low values 1.02 | S. cerevisiae deletion strains, locus YDL192W, strain arf1, hits give low values 1.01 | S. cerevisiae deletion strains, locus YDR101C, strain arx1, hits give low values 1.04 | S. cerevisiae deletion strains, locus YDR162C, strain NBP2, hits give low values 1 | S. cerevisiae deletion strains, locus YDR318W, strain mcm21, hits give low values 0.986 | S. cerevisiae deletion strains, locus YDR388W, hits give low values 1.01 | S. cerevisiae deletion strains, locus YDR502C, strain sam2, hits give low values 0.999 | S. cerevisiae deletion strains, locus YEL061C, strain CIN8, hits give low values 1 | S. cerevisiae deletion strains, locus YER110C, hits give low values 1.01 | S. cerevisiae deletion strains, locus YER155C, strain BEM2, hits give low values 1.01 | S. cerevisiae deletion strains, locus YER167W, strain BCK2, hits give low values 1.01 | S. cerevisiae deletion strains, locus YGL078C, strain dbp3, hits give low values 1.02 | S. cerevisiae deletion strains, locus YGL086W, strain mad1, hits give low values 1.05 | S. cerevisiae deletion strains, locus YGL248W, strain PDE1, hits give low values 0.995 | S. cerevisiae deletion strains, locus YGR135W, strain pre9, hits give low values 1.01 | S. cerevisiae deletion strains, locus YGR252W, strain gcn5, hits give low values 0.977 | S. cerevisiae deletion strains, locus YHR030C, strain SLT2, hits give low values 1.01 | S. cerevisiae deletion strains, locus YHR079C, strain IRE1 (second series), hits give low values 1.01 | S. cerevisiae deletion strains, locus YHR094C, strain hxt1, hits give low values 1.01 | S. cerevisiae deletion strains, locus YHR129C, strain ARP1, hits give low values 1.02 | S. cerevisiae deletion strains, locus YHR200W, strain rpn10, hits give low values 1.01 | S. cerevisiae deletion strains, locus YIL066C, strain RNR3, hits give low values 1.01 | S. cerevisiae deletion strains, locus YIL073C, strain SPO22, hits give low values 1.03 | S. cerevisiae deletion strains, locus YIL125W, strain kgd1, hits give low values 1.02 | S. cerevisiae deletion strains, locus YIR030C, strain dcg1, hits give low values 0.998 | S. cerevisiae deletion strains, locus YJL095W, strain BCK1, hits give low values 0.988 | S. cerevisiae deletion strains, locus YJL134W, strain LCB3, hits give low values 0.999 | S. cerevisiae deletion strains, locus YJL168C, strain set2, hits give low values 1.01 | S. cerevisiae deletion strains, locus YJL187C, strain SWE1 (second series), hits give low values 1 | S. cerevisiae deletion strains, locus YJR043C, strain POL32, hits give low values 1.04 | S. cerevisiae deletion strains, locus YJR075W, strain HOC1, hits give low values 1 | S. cerevisiae deletion strains, locus YKL009W, strain mrt4, hits give low values 1.05 | S. cerevisiae deletion strains, locus YKL068W, hits give low values 1 | S. cerevisiae deletion strains, locus YKL085W, strain MDH1 (second series), hits give low values 0.995 | S. cerevisiae deletion strains, locus YKL085W, strain MDH1, hits give low values 0.995 | S. cerevisiae deletion strains, locus YKL190W, strain CNB1, hits give low values 1 | S. cerevisiae deletion strains, locus YKR001C, strain vps1, hits give low values 1.06 | S. cerevisiae deletion strains, locus YLR039C, strain RIC1, hits give low values 1.03 | S. cerevisiae deletion strains, locus YLR058C, strain SHM2, hits give low values 0.997 | S. cerevisiae deletion strains, locus YLR102C, strain apc9, hits give low values 1.01 | S. cerevisiae deletion strains, locus YLR262C, strain YPT6, hits give low values 1.01 | S. cerevisiae deletion strains, locus YLR268W, strain sec22, hits give low values 1.06 | S. cerevisiae deletion strains, locus YLR330W, strain CHS5, hits give low values 1.02 | S. cerevisiae deletion strains, locus YLR342W, strain FKS1 (second series), hits give low values 1.05 | S. cerevisiae deletion strains, locus YLR371W, strain rom2, hits give low values 1.02 | S. cerevisiae deletion strains, locus YLR418C, strain cdc73, hits give low values 0.984 | S. cerevisiae deletion strains, locus YML016C, strain PPZ1, hits give low values 1.01 | S. cerevisiae deletion strains, locus YML032C, strain rad52, hits give low values 0.973 | S. cerevisiae deletion strains, locus YML124C, strain tub3, hits give low values 0.999 | S. cerevisiae deletion strains, locus YMR078C, strain ctf18, hits give low values 1.01 | S. cerevisiae deletion strains, locus YMR223W, strain ubp8, hits give low values 0.994 | S. cerevisiae deletion strains, locus YMR307W, strain GAS1, hits give low values 1.03 | S. cerevisiae deletion strains, locus YNL067W, strain RPL9B, hits give low values 1.01 | S. cerevisiae deletion strains, locus YNL233W, strain BNI4, hits give low values 1 | S. cerevisiae deletion strains, locus YNL250W, strain rad50, hits give low values 1.02 | S. cerevisiae deletion strains, locus YNL271C, strain bni1, hits give low values 1.01 | S. cerevisiae deletion strains, locus YNL298W, strain CLA4, hits give low values 1.02 | S. cerevisiae deletion strains, locus YNL307C, strain MCK1, hits give low values 1.03 | S. cerevisiae deletion strains, locus YNL322C, strain KRE1, hits give low values 1 | S. cerevisiae deletion strains, locus YNR052C, strain pop2, hits give low values 0.997 | S. cerevisiae deletion strains, locus YOL006C, strain TOP1, hits give low values 1.1 | S. cerevisiae deletion strains, locus YOL012C, strain htz1 1.44 | S. cerevisiae deletion strains, locus YOL147C, strain pex11, hits give low values 1 | S. cerevisiae deletion strains, locus YOR061W, strain CKA2, hits give low values 1 | S. cerevisiae deletion strains, locus YOR069W, strain VPS5, hits give low values 1.01 | S. cerevisiae deletion strains, locus YOR136W, strain idh2, hits give low values 1.01 | S. cerevisiae deletion strains, locus YOR144C, strain elg1, hits give low values 1.01 | S. cerevisiae deletion strains, locus YOR184W, strain ser1, hits give low values 1.05 | S. cerevisiae deletion strains, locus YOR316C, strain cot1, hits give low values 1.01 | S. cerevisiae deletion strains, locus YPL241C, strain CIN2, hits give low values 0.998 | S. cerevisiae deletion strains, locus YPR119W, strain clb2, hits give low values 1 | S. cerevisiae deletion strains, locus YPR141C, strain kar3, hits give low values 1 | S. cerevisiae deletion strains, locus YPR163C, strain tif3, hits give low values 1 | S. cerevisiae deletion strains, locus YPR167C, strain met16, hits give low values 0.999 | S. cerevisiae deletion strains, strain wtn01, hits give low values 1.07 | S. cerevisiae strains, strain wild type, hits give low values 1.01
